KKLEB cytotox – counter-screen for CF NF-kB inhibitors: cytotoxicity | KKLEB CF airway cells viability, ATPlite luminescence, overnight; stronger effect = lower value; cells stimulated with P. aeruginosa culture filtrate | AID 602141 | 0.36% of 360,000 active | activity change (cytotoxicity), % at 5 µM;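 active = corrected activity change at or below -50% at 5 µM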
TROY signal inh – TROY signaling inhibition. Q293 LMP1-TROYcd NF-kB luciferase reporter, 4 h. inhibition, % at 10 µM. 0.98% of 360,000 active. AID 1347056;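 active = compounds whose plate-normalised and pattern-corrected inhibition of the luciferase reporter signal at the single screening dose is 50% or more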
HIF-2a inh – blocks HIF-2a reporter activity; 786-0 RCC cells HIF-2a reporter, luciferase luminescence, overnight; inhibition, % at 18.8 µM; 0.72% of 360,000 active;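 active = inhibition of the luminescence signal of 40% or more relative to plate controls, in a single-dose primary screen at 18.75 µM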
TWEAK Fn14 block – blocks TWEAK-Fn14 interaction in a reporter cell assay | TWEAK-stimulated Fn14 reporter cells, luciferase luminescence, 8 h | inhibition, % at 10 µM | 2% of 360,000 active | AID 1159606; in the data active = inhibition above about 50%
CF NFkB block – blocks PAF-induced NF-kB reporter in cystic fibrosis cells; 0.86% of 360,000 active; KKLEB NF-kB-GFP reporter, GFP fluorescence overnight; inhibition, % at 5 µM;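 active = at least 50% inhibition at 5 µM, scaled per plate between neutral and stimulator controls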;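 also: PAF is a Pseudomonas aeruginosa culture filtrate used as stimulus; plate controls were PAF-stimulated DMSO wells for no effect and unstimulated DMSO wells for full effect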
Peg3 promoter – Peg3 promoter activity inhibition | HeLa PEG-Prom luciferase reporter, luminescence, overnight | inhibition, % at 20 µM | 1.7% of 360,000 active | AID 588405;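 active = inhibition of at least 50% at 20 µM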
* hit, by the source's call; . = no result given. Only some compounds are listed: those with a hit (about 3.9% of all), similar ones and a draw of the others.

SMILES	KKLEB cytotox	TROY signal inh	HIF-2a inh	TWEAK Fn14 block	CF NFkB block	Peg3 promoter
COc1ccc(NC(=O)CN(C)C(=O)c2cccc(S(=O)(=O)N3CCN(Cc4ccccc4)CC3)c2)cc1	3	7	5	31	-16	-7
O=C(Nc1nc2ccccc2[nH]1)c1ccccc1	4	40	-28	79*	-15	-30
COc1cccc2c1C(=O)c1c(O)c3c(c(O)c1C2=O)C[C@@](O)(C(=O)CO)C[C@@H]3O[C@H]1C[C@H](N)[C@@H](O)[C@H](C)O1	-54*	-3	4	88*	70*	94*
CC(C)NC(=O)NC(=O)COC(=O)CCCSc1nc2ccccc2s1	14	8	13	-3	9	-1
COC(=O)c1ccccc1OCCCOc1ccc(C=O)cc1OC	1	34	-126	53*	-10	-129
CCOC(=O)Nc1ccc(Cc2ccncc2)cc1	-6	-31	-66	-2	30	-43
Cc1ccccc1CSc1nc(C(C)(C)C)cc(=O)[nH]1	5	65*	4	2	-12	0
COc1cccc(NC(=O)c2sc(Cl)nc2C)c1	7	-3	-27	0	-20	-32
Cn1c(N=Nc2ccccc2)nc2ccccc21	-53*	40	-25	79*	-21	-209
Cc1ccc(S(=O)(=O)N2CCC(C(=O)Nc3nnc(C)s3)CC2)cc1	4	10	14	-4	-6	22
CCC(=O)N/N=C/c1ccc(-c2ccc([N+](=O)[O-])cc2)o1	6	-5	-50	-2	-16	-36
CCCCn1c(=O)[nH]c(=O)c2c1nc(-c1ccc(C#N)cc1)n2C1CCCC1	-6	-1	16	-4	0	22
Cc1ccc(CNC(=O)c2cc3c(=O)n4ccccc4nc3n(Cc3ccco3)c2=N)cc1	-8	30	3	41	-1	-8
COCCCNCC(O)COc1ccccc1F (configuration not stated)	4	-5	16	98*	4	0
COc1ccc(C(=O)N2[C@@H](C(C)C)COc3cc(Br)ccc3S2(=O)=O)cc1	14	31	-18	39	39	55*
Cc1ccc(C(=O)O)cc1NC(=O)Nc1ccc2c(c1)OCO2	14	-52	-92	-18	-4	-62
O=C(COC(=O)c1ccc(Cl)c(S(=O)(=O)N2CCCCCC2)c1)Nc1ccccc1	-15	58*	-87	23	18	-54
Cc1cc(C(=O)Nc2cc(C)n(Cc3ccc(Cl)cc3)n2)no1	7	-27	-39	-2	-15	-11
CCc1nc2sc3c(c2c(=O)n1N)CC(C)(C)OC3	0	3	7	-12	14	0
COc1cc(CNC(C)c2ccccc2)cc(Br)c1OCc1ccccc1 (configuration not stated)	-6	10	22	-26	4	25
Nc1[nH]c(C(=O)c2ccccc2)c(-c2ccc(Br)cc2)c1C(=O)c1ccc(Br)cc1	.	18	-10	91*	.	.
Nc1ncnc2c1ncn2C1O[C@H](CO)[C@@H](O)[C@@H]1O (some centres not stated)	-46	-13	15	-10	-3	12
COc1ccc(S(=O)(=O)N2CCC(NC(=O)C3CCCCC3)CC2)cc1	1	-14	6	80*	-10	8
CCc1ccc(S(=O)(=O)Nc2ccc(O)c3ccccc23)cc1	-50	-11	12	94*	94*	21
CC1(C)Cc2c(c(N3CCOCC3)nc3snc(N)c23)CO1	-11	29	38	5	32	65*
SMILES	KKLEB cytotox	TROY signal inh	HIF-2a inh	TWEAK Fn14 block	CF NFkB block	Peg3 promoter
O=C(c1cc(-c2ccc(Cl)cc2Cl)on1)N1CCCCCC1	-9	-1	-177	24	3	-288
CCN=c1scc(C)n1/N=C/c1ccc(O)c(O)c1O	4	-10	15	18	3	0
CN(C)c1ccc(N=Nc2cccc3ccoc23)cc1	-3	-39	-261	-2	-38	-318
CC1(C(=O)NCc2ccccc2)CN(S(C)(=O)=O)CC(=O)N1CCCn1ccnc1 (configuration not stated)	.	.	-8	.	.	.
Nc1nc(CSc2nc3ccccc3[nH]2)cs1	0	9	-85	15	3	-68
CCC(=O)NC(=S)Nc1cccc(NC(=O)c2ccc(Cl)cc2Cl)c1	-8	-12	-29	4	9	-14
COc1cccc(CNc2nc3cc(-c4ccccc4C)sc3c(=O)n2C)c1OC	-15	23	-25	48	9	15
CCCc1cc(=O)[nH]c(SCC(=O)Nc2ccc(Br)cc2)n1	-5	12	16	10	-8	7
CC(=O)c1c(C)[nH]c(C(=O)COc2cc(C)ccc2C(C)C)c1C	-14	48	9	64*	5	31
C=CC[C@@H](CC(=O)N[C@H](CO)Cc1ccccc1)C(=O)N[C@H](COC(=O)[C@@H](CC=C)Cc1ccc(F)cc1)Cc1c[nH]c2ccccc12	-8	69*	6	66*	22	46
Cc1cc(N(C)C)ccc1N=Nc1ccc2ncccc2c1	-18	24	-235	-16	6	-313
CCC1SC(C)C/C(=N/NC(N)=O)C1C (configuration not stated)	2	6	16	15	-1	1
O=C(N/N=C/c1ccccn1)c1cc(-c2ccccc2)nc2ccccc12	-6	-82	8	-149	3	66*
Nc1n[nH]c2c1C1(CCCCC1)Cc1ccccc1-2	-6	4	17	-17	-1	15
O=C(Nc1cc(Oc2ccc(Cl)cc2)cc([N+](=O)[O-])c1)c1ccco1	-9	57*	-31	57*	2	-28
O=C(NCCCc1ccccc1)c1cccc(NC(=O)C2CCC2)c1	-4	-10	-6	8	-9	-25
C[C@]12CC[C@@H]3c4ccc(O)cc4CC[C@H]3[C@@H]1CC[C@@H]2O	27	5	-8	1	-7	25
COc1ccccc1OCC(=O)/C=C1/N(C)c2ccccc2C1(C)C	-5	13	10	17	-8	31
C=CSc1sc(Cl)c(N2CCOCC2)c1[N+](=O)[O-]	12	-3	3	4	8	21
O=C(/C=C\Nc1ccccc1Br)c1ccc2c(c1)OCO2	-75*	47	-28	61*	-7	-32
O=C1OC(/C(=C\Nc2ccc(F)cc2F)[N+](=O)[O-])c2ccccc21 (configuration not stated)	-9	0	-4	51*	10	18
